Laboratory results: PubChem BioAssay AID504773 (Broad Institute, 2011)
Results with a measured potency or affinity are listed apart. The source made the active and inactive calls.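 Rule for the calls: active = polarization signal falls with dose and the fitted half-maximal concentration is at or below ten times the sample's top valid dose; inconclusive = flat curve at 30 to 70% inhibition, or poor fit; inactive = signal rises, flat within 30%, or potency beyond limit.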

The molecules below were run against Golgi-associated PDZ and coiled-coil motif-containing protein (Homo sapiens) (UniProt Q9HD26) (assay: CAL PDZ peptide-binding inhibitors, dose response, biochemical, fluorescence polarization, Cerulean-tagged CAL PDZ, cherry-picks (AID 504773;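 note: 0% = DMSO neutral wells and -100% = excess unlabeled competitor peptide wells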)). Settings: 1 h; series mostly up to 50 µM; activity change, negative = inhibition: at the top concentration.

Activity change, negative = inhibition, inactive:
Cn1c(=O)c2c(nc(SCC(=O)NCC3CCCO3)n2Cc2ccc(F)cc2)n(C)c1=O (stereo unspecified) -69.9%
O=C(c1cccc(Oc2c(Cl)cccc2[N+](=O)[O-])c1)N1CCOCC1 6.74%
O=C(NCc1cccnc1)c1ccc(Cn2c(=S)[nH]c3ccc(Br)cc3c2=O)cc1 2.36%
Cn1c(=O)c2c(ncn2CC(=O)Nc2nc(-c3ccccc3Cl)cs2)n(C)c1=O 6.53%
O=P(O)(COc1ccccc1)COc1ccccc1 1.96%
O=C(NCc1ccccn1)c1ccc(NS(=O)(=O)c2ccccc2)cc1 10.4%
Cc1c(NC(=O)CN2CCC(C(N)=O)CC2)cccc1[N+](=O)[O-] 7.36%
O=C(OCC(=O)N1CCc2ccccc2C1)c1cccnc1Cl -20.7%
O=C(c1ccc([N+](=O)[O-])cc1)N1CCC(Cc2ccccc2)CC1 -10.4%
CCCn1cnc2c(SCCc3ccccc3)nc(N)nc21 -32.1%
CC1Cc2ccccc2N1C(=O)CNc1ccccc1N1CCCCC1 (stereo unspecified) 11.6%
Cc1ccc(C(=O)NC(=S)N2CCN(c3cc(C)ccc3C)CC2)cc1 -8.14%
CC1CCCCC1NCC(=O)NCc1ccc(F)cc1 (stereo unspecified) -33.3%
COC(=O)C(C(=O)OC)c1ccc(N)cc1 14.9%
COc1ccc(N2CCN(C3CCCN(Cc4ccc(F)cc4)C3)CC2)cc1 (stereo unspecified) 20%
COc1cc(C(=O)ON=C2C(C)=CC(=O)C=C2C)cc(OC)c1OC 28%
COc1ccc(C(C)=O)cc1COC(=O)CNC(=O)c1ccccc1F -10.4%
O=C(NNS(=O)(=O)c1ccc(Cl)cc1)c1cccs1 20.6%
CCC(=O)c1cn(CC(=O)Nc2cccc(C)c2C)c2ccccc12 15.6%
O=C(NCCc1ccccc1)C1CCC(=O)N(CCCN2CCCC2=O)C1 (stereo unspecified) 22.9%
O=C(COC(=O)c1ccccc1C(=O)N1CCN(c2ccccc2)CC1)NCc1ccccc1 -4.35%
CS(=O)(=O)c1ccc(Cl)c(NC(=O)COC(=O)c2c(Cl)cccc2Cl)c1 -13.4%
CCn1ncc(Br)c1C(=O)Nc1cccc(F)c1 14.7%
COc1ccccc1NC(=O)c1c([N+](=O)[O-])cnn1C 25.3%
COc1ccccc1C(=O)Nc1ccc2c(c1)CN(C(=O)CSC)CC2 5.71%
CCC(=O)c1ccc(N2CCC(C)CC2)c(F)c1 14.7%
O=C(COc1ccc(Cl)cc1Cl)Nc1nnc(C2=COCCO2)o1 0.72%
COc1ccc(CC(=O)NCC2CCCN(Cc3cccc(SC)c3)C2)cc1 (stereo unspecified) 26.5%
C[C@H](NC(=O)c1ccccc1Cl)C(=O)NCc1cccs1 -55.6%
O=C(NCc1ccc(Cl)cc1)C(=O)NCC1OCCN1C(=O)c1ccc(Cl)cc1 (stereo unspecified) 19.7%
NC(=O)C1CCN(c2ncccc2[N+](=O)[O-])CC1 -12.7%
Cc1ccccc1S(=O)(=O)NC(=NCc1ccc(F)cc1)c1ccccc1 -1.95%
Cc1cccc(CN2CCc3c([nH]c4ccccc34)C2CC(C)C)n1 (stereo unspecified) 7.87%
COc1cccc(CN2CCN(C3CSCCSC3)CC2CCO)c1 (stereo unspecified) 6.69%
CCOC(=O)C1=C(C)OC(N)=C(C#N)C1c1cccc(C)c1 (stereo unspecified) 8.6%
C[n+]1ccc(C(=O)Nc2ccccc2Cl)cc1 4.9%
